Source: PubChem (National Center for Advancing Translational Sciences (NCATS))
15-hLO inh: 15-hLO (ALOX15) enzyme inhibition; Potency, µM (doses to about 57.1 µM), for the others: at the top dose activity change, negative = inhibition, actives largely listed as inhibitors; P16050; 74,000 compounds, 1.4% hits; AID 887; purified 15hLO-1, xylenol orange hydroperoxide absorbance; further: on the % scale 0 is the no-effect control and ±100 the full control effect; nearly all actives have a fitted effect of over 55% in size
Target sequence (P16050 whole entry, looked up): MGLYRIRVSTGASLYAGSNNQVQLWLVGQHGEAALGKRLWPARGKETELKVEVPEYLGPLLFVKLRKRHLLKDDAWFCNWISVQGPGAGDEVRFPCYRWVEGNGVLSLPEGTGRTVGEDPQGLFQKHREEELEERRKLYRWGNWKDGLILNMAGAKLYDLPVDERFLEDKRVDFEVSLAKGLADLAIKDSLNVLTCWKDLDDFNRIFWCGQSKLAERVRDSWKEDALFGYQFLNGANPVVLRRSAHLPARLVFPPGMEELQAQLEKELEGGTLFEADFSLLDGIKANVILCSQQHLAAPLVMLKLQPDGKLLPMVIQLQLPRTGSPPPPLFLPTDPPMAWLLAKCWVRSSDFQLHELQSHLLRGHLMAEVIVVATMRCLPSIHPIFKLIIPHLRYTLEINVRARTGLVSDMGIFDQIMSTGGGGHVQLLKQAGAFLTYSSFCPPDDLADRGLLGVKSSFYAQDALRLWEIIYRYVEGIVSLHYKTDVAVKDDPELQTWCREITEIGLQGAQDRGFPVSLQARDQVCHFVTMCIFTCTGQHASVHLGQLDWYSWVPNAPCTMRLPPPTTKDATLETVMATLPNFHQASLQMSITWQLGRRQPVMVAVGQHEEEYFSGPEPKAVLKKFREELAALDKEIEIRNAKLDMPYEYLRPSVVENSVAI
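Readout: Fe(III)-xylenol orange absorbance, 573-to-405 nm ratio as reaction progress. Enzyme 40 nM purified human 15hLO-1, substrate 50 uM arachidonic acid, 6 min RT after 15 min compound preincubation; Hepes pH 7.5 buffer with Triton X-100.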
Caspase-1 inhib: allosteric or competitive inhibitors of human caspase-1; Caspase-1 enzyme, Ac-WEHD-AFC fluorogenic rate; 75,000 compounds, 0.03% hits; Potency, µM (series often up to 57.5 µM), for the others: top-dose activity change, negative = inhibition, usual class: inhibitors; AID 900;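 further: plate controls were vehicle for no effect and no substrate for full effect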
Casp7 inh: allosteric or competitive inhibitors of human caspase-7 | P55210 | recombinant caspase-7, Ac-DEVD-AFC fluorescence rate | Potency, µM (top dose mostly 57.5 µM), for inactives: at the highest dose activity change, negative = inhibition, hits mostly inhibitors | 75,000 compounds, 0.02% hits | AID 889; active means well fitted inhibition curve with a large enough effect in the main read-out, with a control signal flat, not every such curve was filed as active; inconclusive means small, poorly fitted or top-dose-only effect, or a change in a side signal; further: % of control where 0% means no effect
HEK293 cAMP cs: raises cAMP in parental HEK293 cells, TSHR agonist counter-screen | parental HEK293 CNG cAMP sensor, membrane potential fluorescence | 73,000 compounds, 2.5% hits | Potency, µM (highest dose often 57.1 µM), for the others: at the highest dose activation, usual class: activators; further: % of control where 0% means no effect; nearly all actives have a fitted effect of over 55% in size
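Counterscreen for endogenous-receptor signalling: CNG-channel HEK 293 cells report cAMP rise by membrane depolarization. After 60 min dye equilibration with 100 uM RO 20-1724, compounds incubated 30 min before bottom-read fluorescence at 590 nm.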
TSHR ag: TSH receptor (human) agonism; P16473; HEK293-CNG-TSHR cells (CNG channel as cAMP sensor), membrane potential dye, cAMP; Potency, µM (series often up to 57.1 µM), for the others: at the top dose activation, usual class: activators; 73,000 compounds, 0.48% hits; active means well fitted activation curve with a large enough effect in the main read-out, with a control signal flat, not every such curve was filed as active; inconclusive means small, poorly fitted or top-dose-only effect, or a change in a side signal; inactive means no such curve, though single readings can be large or run the other way; % of control where 0% means no effect;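 further: the control signal comes from parental cells without the receptor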
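cAMP rise detected as CNG-channel membrane depolarization by fluorescent dye (emission 590 nm), 30 min after compound, following 60 min dye loading containing 100 uM RO 20-1724 at room temperature. Cells: TSHR/CNG HEK 293, with parental CNG HEK 293 as control.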
ERK AVP inh: vasopressin-driven ERK pathway inhibition | HEK293-V1b, vasopressin-stimulated pERK AlphaScreen | Potency, µM (titrated, usually from 57.5 µM), inactives show top-dose activity, negative = inhibition, usual class: inhibitors | 72,000 compounds, 0.99% hits; further: on the % scale 0 is the no-effect control and ±100 the full control effect; nearly all actives have a fitted effect of over 55% in size
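V1b-HEK293 cells; cpd 30 min 37C; 25 nM vasopressin 5 min; lyse 10 min; AlphaScreen beads 5 hr RT. Normalized to DMSO basal and 25 nM vasopressin; AC50 by Hill fit.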
Active calls of the source: *; ? = inconclusive; / = no result given; [ ] = another dose, or the depositor's remark. This is a sample that favours compounds with a hit; in the whole collection about 4.8% have one here. Unless noted, the call rests on the fitted dose curve; in most records, active means well fitted curve in the direction sought with a large enough effect; inconclusive means small, poorly fitted or top-dose-only effect, or another doubt; inactive means no such curve, though single readings can be large; an effect the other way counts as inactive or inconclusive. Potency means the concentration at half of the fitted maximal effect.

SMILES	15-hLO inh	Caspase-1 inhib	Casp7 inh	HEK293 cAMP cs	TSHR ag	ERK AVP inh
CCc1nc(N(CC)CC)c2oc3ccccc3c2n1	-16.1%	0.7%	-2.2%	15.8µM*	?	18.4%
COC(=O)C1CCN(S(=O)(=O)Cc2ccccc2)CC1	-27.1%	-4.8%	-1.0%	0.9%	-1.2%	-15.6%
CC(C)c1cccc2cc3c(nc12)-c1cccc(=O)n1C3	/	-6.2%	-11.7%	?	?	-7.6%
O=C(c1ccc(CNc2c(N3CCCC3)c(=O)c2=O)cc1)N1CCc2ccccc2C1	-5.6%	-4.0%	-1.5%	-0.8%	-2.5%	-13.4%
O=C(c1ccco1)N1CCC2(CCCN(c3ccccc3)C2)CC1	-15.4%	-4.4%	-6.8%	-3.9%	-1.9%	-1.0%
COc1ccc(Oc2ncc3nc(-c4ccc(OC)cc4)c(=O)n(Cc4cccs4)c3n2)cc1	5.2%	/	?	?	?	-4.6%
C=CCc1cccc2cc(C(=O)N(CC)CC)c(=O)oc12	-0.7%	-0.5%	0.0%	7.0%	6.6%	21.2%
COc1ccc2c(c1)Cc1cc(N=[N+]([O-])c3ccc4c(c3)Cc3cc(OC)ccc3-4)ccc1-2	3.98µM*	1.9%[11.5 µM]	-2.6%[11.5 µM]	3.9%[11.4 µM]	-1.9%[11.4 µM]	1.5%[11.5 µM]
CC(C)c1ccccc1S(=O)(=O)c1cc(N)c2ncccc2c1[N+](=O)[O-]	-24.3%	-3.3%	-1.2%	?	?	-14.2%
COc1ccc(C)cc1NC(=O)CSc1nnc(-c2cc3cccc(OC)c3o2)n1N	-5.5%	1.3%	4.7%	15.8µM*	?	-6.5%
Cc1ccc2cc(CN(Cc3ccco3)C(=O)NCc3ccccc3)c(=O)[nH]c2c1C	-11.6%	-1.2%	-9.5%	?	?	-3.7%
CC(C)c1cc(C(F)(F)F)nc(NNc2nc(C(C)C)cc(C(F)(F)F)n2)n1	-3.4%[11.4 µM]	0.8%[11.5 µM]	-0.6%[11.5 µM]	5.01µM*	?	-1.0%[11.5 µM]
O=C(c1ccncc1)N1CCC2(CC1)CCN(c1ccccn1)CC2	0.2%	-0.4%	-1.4%	?	?	?
O=C(O)C1=CC(O)[C@@H](O)C(O)C1 (stereo not given in full)	3.9%	-1.1%	-0.2%	/	/	-9.8%
CC1=CC(C)(C)N2C(=O)C3(N=C(N)NC(Nc4ccccc4)=N3)c3cc(C)cc1c32 (stereo not given)	25.1µM*	-3.4%	-2.8%	11.5%	1.1%	?
COc1ccc(Cn2nnnc2C(C(C)C)N2CCN(c3ccccc3OC)CC2)cc1 (stereo not given)	-8.3%	-3.8%	5.7%	12.6µM*	?	-9.2%
CN1/C(=C/C=N/n2cnnc2)C(C)(C)c2ccccc21	25.1µM*	-12.0%	-9.3%	-4.8%	0.9%	?
N[C@H](CCCC(=O)O)C(=O)O	-5.3%	-0.8%	-1.6%	-3.1%	/	3.9%
Nc1nc2sc3c(c2cc1C(=O)N1CCOCC1)CCCC3	3.16µM*	-3.2%	-2.0%	4.6%[11.4 µM]	2.8%[11.4 µM]	?
O=C(NC(Cc1cc(=O)[nH]c2ccccc12)C(=O)O)c1ccc(Cl)cc1 (stereo not given)	2.5%	-1.5%	1.9%	/	/	-6.8%
COc1ccc(OCC(=O)Nc2ccc(NC(=O)c3ccco3)cc2)cc1	0.4%	-1.8%	-0.8%	3.0%	-9.6%	-12.6%
O=C(CSc1nnc(Cn2nnc3ccccc32)o1)N(Cc1ccc(F)cc1)c1ccccc1	-3.1%	-1.2%	-1.1%	15.8µM*	?	-11.9%
CCOC(=O)c1nn(-c2ccc(OC)cc2)c(=O)c2c(N)scc12	7.94µM*	?	-11.2%	-2.5%	-2.4%	?
COC(=O)c1ccc(CSc2nc(C)nc3c2c(=O)n(C)c(=O)n3C)o1	7.5%	-1.1%	2.3%	25.1µM*	?	/
O=C(NCC(c1ccc(F)cc1)N1CCOCC1)c1ccc(Br)o1 (stereo not given)	3.9%	-3.8%	0.3%	25.1µM*	?	2.2%
